Measurements as given in the antibiotic and cytotoxicity screens of Wong et al. (2023).
The whole screen tested about 39,000 compounds, of which about 3,300 (8.5%) were called active. The sample as a whole holds a higher share of actives than the screen did.

These molecules were tested on HepG2 (assay: cytotoxicity call (relative viability < 0.9)). Details: 10 µM.

SMILES	cytotoxicity call
Nc1ncn(C(=O)c2ccccc2)n1	inactive
Cn1cnc(CCNC(=O)C[C@@H]2CC[C@H]3[C@@H](COC[C@H](O)CN3C(=O)Nc3ccc(Cl)cc3)O2)c1	inactive
C[C@@H]1CCCCO[C@@H](CN(C)S(=O)(=O)c2cn(C)cn2)[C@@H](C)CN([C@H](C)CO)C(=O)c2cc(NS(C)(=O)=O)ccc2O1	inactive
COCC(=O)N1C[C@H](C)[C@@H](OC)CN(C)C(=O)c2cc(NC(=O)Nc3ccccc3)ccc2OC[C@@H]1C	inactive
O=C(C[C@H]1CC[C@@H]2[C@H](COC[C@H](O)CN2Cc2cccc(C(F)(F)F)c2)O1)NCCc1ccncc1	inactive
O=C(C[C@@H]1C[C@H]2c3cc(NC(=O)c4ccc5c(c4)OCO5)ccc3O[C@H]2[C@H](CO)O1)NCCc1ccccc1	inactive
C[C@@H]1CCCCO[C@@H](CN(C)Cc2ccc(C(F)(F)F)cc2)[C@@H](C)CN([C@@H](C)CO)C(=O)c2cc(NS(=O)(=O)c3ccc(Cl)cc3)ccc2O1	inactive
C[C@@H]1CCCCO[C@H](CN(C)C(=O)Nc2ccc3c(c2)OCO3)[C@H](C)CN([C@@H](C)CO)C(=O)c2cc(NC(=O)NC3CCCCC3)ccc2O1	inactive
CC(/C=C/C(=O)NO)=C\c1ccccc1OCc1cn(-c2cccc(N(S(=O)(=O)c3ccc(C)cc3)S(=O)(=O)c3ccc(C)cc3)c2)nn1	active
Cc1cc([N+](=O)[O-])nn1CC(=O)NC(C)C	inactive
COc1ccc(cc1)S(=O)(=O)N1C[C@]2(C1)CN([C@@H](CO)c1c2c2ccc(cc2n1C)OC)C(=O)c1cccnc1	inactive
C[C@@H]1CN([C@@H](C)CO)C(=O)c2cccc(NC(=O)c3ccc(-c4nccs4)cc3)c2O[C@H]1CN(C)S(=O)(=O)c1ccc(Cl)cc1	inactive
COc1ccc(S(=O)(=O)N(C)C[C@H]2OCCCC[C@H](C)Oc3ccc(NS(=O)(=O)c4ccc(Cl)cc4)cc3C(=O)N([C@H](C)CO)C[C@H]2C)cc1	active
NC(=O)CC[C@H](N)C(=O)O	inactive
C[C@H]1CN([C@@H](C)CO)C(=O)Cc2cc(NC(=O)Nc3ccccc3)ccc2O[C@H]1CN(C)Cc1ccc(C(=O)Nc2ccccc2N)cc1	inactive
C[C@@H]1CN([C@@H](C)CO)C(=O)c2cc(NS(C)(=O)=O)ccc2O[C@@H]1CN(C)C(=O)Nc1ccc(C(F)(F)F)cc1	active
CC(C)Oc1cccc(CC(=O)N2CCC[C@](CC[N+]34CCC(c5ccccc5)(CC3)CC4)(c3ccc(Cl)c(Cl)c3)C2)c1	inactive
C[C@H]1CN([C@@H](C)CO)C(=O)c2cc(NS(=O)(=O)c3ccc(Cl)cc3)ccc2O[C@H]1CN(C)Cc1ccc(Cl)c(Cl)c1	active
COc1ccc(S(=O)(=O)Nc2ccc3c(c2)C(=O)N([C@@H](C)CO)C[C@@H](C)[C@@H](CN(C)C(=O)Nc2c(C)noc2C)OCCCC[C@H](C)O3)cc1	inactive
COc1ccc(NC(=O)Nc2ccc3c(c2)C(=O)N([C@@H](C)CO)C[C@@H](C)[C@@H](CN(C)S(=O)(=O)c2ccc(Cl)cc2)OCCCC[C@@H](C)O3)cc1	inactive
COc1ccc(S(=O)(=O)N(C)C[C@@H]2Oc3ccc(NS(=O)(=O)c4ccc(C)cc4)cc3CC(=O)N([C@H](C)CO)C[C@@H]2C)cc1	inactive
CCOC(=O)CC(=O)c1ccn(C)n1	inactive
CN1C2CCC1CC(OC(c1ccccc1)c1ccccc1)C2.CS(=O)(=O)O (configuration not stated)	active
C[C@@H]1CN([C@@H](C)CO)C(=O)Cc2cc(NS(=O)(=O)c3ccccc3)ccc2O[C@@H]1CN(C)S(C)(=O)=O	inactive
C[C@H]1CN([C@@H](C)CO)S(=O)(=O)c2ccc(C#Cc3ccncc3)cc2O[C@H]1CN(C)C(=O)c1ccncc1	active

SMILES	cytotoxicity call
Cc1noc(C)c1NC(=O)N(C)C[C@@H]1Oc2c(NC(=O)C3CCOCC3)cccc2C(=O)N([C@H](C)CO)C[C@H]1C	inactive
O=C1c2ccccc2C(=O)C1c1ccc(Cl)cc1	inactive
NNC(=O)CCCCCC(=O)NO	inactive
C[C@@H]1CN([C@H](C)CO)C(=O)c2cc(NC(=O)CCC(F)(F)F)ccc2O[C@H]1CN(C)S(=O)(=O)c1cn(C)cn1	inactive
CC(C)NC(=O)Nc1cccc2c1O[C@H](CN(C)Cc1ccc(-c3ccccc3)cc1)[C@@H](C)CN([C@@H](C)CO)C2=O	active
C[C@@H]1CN([C@@H](C)CO)C(=O)c2cc(NC(=O)CCC(F)(F)F)ccc2O[C@@H](C)CCCCO[C@H]1CN(C)C(=O)Nc1ccc(C(F)(F)F)cc1	inactive
C[C@@H]1CCCCO[C@@H](CN(C)Cc2ccc(Cl)c(Cl)c2)[C@H](C)CN([C@@H](C)CO)C(=O)c2cc(NC(=O)NC3CCCCC3)ccc2O1	inactive
C[C@@H]1CN([C@H](C)CO)C(=O)c2cccc(NS(C)(=O)=O)c2O[C@H]1CN(C)C(=O)Nc1ccc(F)cc1	inactive
C[C@H](CO)N1C[C@H](C)[C@H](CN(C)C(=O)Cc2ccccn2)Oc2ncc(-c3cccc(C(=O)N(C)C)c3)cc2C1=O	inactive
C[C@H]1CN([C@@H](C)CO)C(=O)Cc2cc(NC(=O)Nc3ccccc3)ccc2O[C@H]1CN(C)Cc1ccc(Cl)c(Cl)c1	active
Cc1ccc(S(=O)(=O)N(C)C[C@H]2Oc3ccc(N(C)C)cc3CC(=O)N([C@H](C)CO)C[C@H]2C)cc1	inactive
COc1ccc2c3c([nH]c2c1)[C@@H](CO)N(C[C@]13CN(CC2CCCCC2)C1)C(=O)Nc1cccc(c1)F	active
O=C(C[C@@H]1C[C@@H]2c3cc(NC(=O)Nc4ccc(C(F)(F)F)cc4)ccc3O[C@@H]2[C@H](CO)O1)NC1CCCCC1	active
O=C(CN1CCOCC1)N[C@@H]1CC[C@@H](CCNC(=O)Nc2cc(F)ccc2F)O[C@@H]1CO	inactive
COc1ccc(NC(=O)N(C)C[C@H]2Oc3ncc(C#CCN(C)C)cc3C(=O)N([C@H](C)CO)C[C@H]2C)cc1	inactive
NNC(=O)c1ccc2c(=O)[nH][nH]c(=O)c2c1	inactive
CCCCc1oc2ccccc2c1C(=O)c1cc(I)c(OCCN(CC)CC)c(I)c1	active
C[C@@H]1CN([C@H](C)CO)C(=O)c2cc(NC(=O)Cc3cn(C)c4ccccc34)ccc2O[C@H]1CN(C)Cc1ccc(Oc2ccccc2)cc1	inactive
COc1ccccc1C#Cc1ccc2c(c1)O[C@H](CN(C)Cc1cccnc1)[C@H](C)CN([C@@H](C)CO)S2(=O)=O	inactive
COc1ccc(CN(C)C[C@@H]2Oc3c(NC(=O)c4ccc(-c5nccs5)cc4)cccc3C(=O)N([C@H](C)CO)C[C@H]2C)cc1	active
CN(C)CCCCCCNC(=O)[C@H]1C[C@H]2C(=O)NCC(=O)N2[C@H]1c1cccc(OCCO)c1	inactive
Cc1noc(C)c1S(=O)(=O)N(C)C[C@H]1Oc2ccc(NC(=O)Cn3cnnn3)cc2C(=O)N([C@H](C)CO)C[C@H]1C	inactive
COCCN1CCCn2c(nc(CNS(C)(=O)=O)cc2=O)C1	inactive
COCC(=O)Nc1ccc2c(c1)OC[C@H](C)N(Cc1ccccc1OC)C[C@H](C)[C@@H](OC)CN(C)C2=O	inactive
